Here are results for 40 compounds from PubChem BioAssay (EPA / NIEHS).

The AC50 is the concentration at which the activity in the assay is half-maximal.

The source made the active and inactive calls. How the source made its calls: active means hit-call score of the fitted dose curve at least 0.9, where 1 is the maximum; inactive means score below 0.9.

Read-out in this assay: Monocyte Chemoattractant Protein-1 (MCP1), CCL2 (gene 6347)
As to the kind of experiment: BSK_LPS_MCP1: BioMAP Diversity Plus: LPS Assay for Monocyte Chemoattractant Protein-1 (MCP1) Biomarker Activity (AID 2283081).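 On AC50: co-culture stimulated with LPS.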 Conditions: primary human HUVEC with PBMC; actives raise or lower the signal. As for the experimental part:
BSK_LPS is a cell-based, multiplexed-readout assay that uses umbilical vein endothelium and peripheral blood mononuclear cells, a human vascular primary cell co-culture, with measurements taken at 24 hours after chemical dosing in a 96-well plate.BSK_LPS_MCP1 is an assay component measured in the BSK_LPS assay. It measures MCP-1 antibody related to regulation of gene expression using ELISA technology.Data from the assay component BSK_LPS_MCP1 was analyzed into 1 assay endpoint. This assay endpoint, BSK_LPS_MCP1, was analyzed with bidirectional fitting relative to DMSO as the negative control and baseline of activity. Using a type of binding reporter, gain or loss-of-signal activity can be used to understand changes in the signaling as they relate to the gene CCL2. Furthermore, this assay endpoint can be referred to as a primary readout, because this assay has produced multiple assay endpoints where this one serves a signaling function. To generalize the intended target to other relatable targets, this assay endpoint is annotated to the cytokine intended target family, where the subfamily is chemotactic factor.
The levels of cell surface (or secreted, indicated by the prefix "s") biomarker endpoints were measured by ELISA. Overt cytotoxicity to cells in confluent adherent cultures (all systems other than the BT system) was assessed by measuring total protein levels using sulforhodamine B (SRB) staining in parallel cultures at the time of biomarker measurements, indicated as SRB endpoints. For proliferation assays for adherent cell types, individual cell types are cultured at sub-confluence and relative cell numbers quantified by SRB staining at time points optimized for each system (48 h: 3C and CASM3C systems; 72 h: BT and HDF3CGF systems; 96 h: SAg system). SRB was performed by staining cells with 0.1% SRB after fixation with 10% TCA and reading wells at 560 nm.Viability and proliferation of PBMC (T cells) was quantified by Alamar Blue reduction for the SAg and BT systems. For PBMC viability (referred to as PBMC Cytotoxicity within the assay endpoint names), cells were plated (75,000/well in a 96-well plate) and then chemical samples added for 1 h before addition of activators, SEB and TSST-1 (20 ng/mL final concentration each). Cells were incubated for 90 h. Then, Alamar Blue (20 uL/well) (Invitrogen, Cat DAL1100) was added for 6 h, and the plates were read with a fluorescence microplate reader at 546/580 nm (excitation/emission). For PBMC proliferation, cells were plated and activated as above but incubated for only 16 h prior to addition of Alamar Blue. Plates were read after 6 h.
Turning to `CCNC(=O)NC(=O)C(C#N)=NOC`, the outcome was inactive. Same read-out and setting: the value for `CC(C)=CC1C(C(=O)OCc2coc(Cc3ccccc3)c2)C1(C)C` (stereo not given) was “inactive”; that for `COC(=O)NC(=S)Nc1ccccc1NC(=S)NC(=O)OC` was “inactive”. With `CO/N=C(/C1=NOCCO1)c1ccccc1Oc1ncnc(Oc2ccccc2Cl)c1F`, the AC50 was 22.1 µM (active). Consider `COc1cc(OC)nc(NC(=O)NS(=O)(=O)c2ncccc2OCC(F)(F)F)n1`, for which the outcome was inactive. On the same count and under the same terms, the value for `N#Cc1c(Cl)cccc1Cl` was “inactive”. Same read-out and setting: the value for `Nc1c(Cl)c(F)nc(OCC(=O)O)c1Cl` was “inactive”. `Cc1ccc(N=CN(C)C=Nc2ccc(C)cc2C)c(C)c1`: the AC50 was 31.7 µM (active). For `Nc1c(Cl)c(Cl)nc(C(=O)O)c1Cl`, the result was inactive.

In the case of `Cc1cnc(C2=NC(C)(C(C)C)C(=O)N2)c(C(=O)O)c1` (stereo not given), the outcome was inactive. On the same count and under the same terms, the value for `COCC(=O)N(c1c(C)cccc1C)C(C)C(=O)OC` (stereo not given) was “inactive”; that for `CNC(=O)N(C)c1nnc(C(C)(C)C)s1` was “inactive”. The same measure, in the same setting: with `COc1cc(Cl)c(OC)cc1Cl` the entry was “inactive”; with `CCCCC(C#N)(Cn1cncn1)c1ccc(Cl)cc1` (stereo not given), “inactive”; with `CCCC(=NOCC)C1=C(O)CC(CC(C)SCC)CC1=O` (stereo not given), “inactive”. `Nc1cnn(-c2ccccc2)c(=O)c1Cl`: the outcome was inactive.

For `CCCCC(O)(Cn1cncn1)c1ccc(Cl)cc1Cl` (stereo not given), the outcome was inactive.

In the case of `COC(=O)c1c(C(F)F)nc(C(F)(F)F)c(C2=NCCS2)c1CC(C)C`, the result was inactive. Still for that read-out and setting: the value for `COC(=O)N(C(=O)N1CO[C@@]2(C(=O)OC)Cc3cc(Cl)ccc3C2=N1)c1ccc(OC(F)(F)F)cc1` was “inactive”; that for `Cc1cc(C)nc(Nc2ccccc2)n1` was “inactive”; that for `CN/C(=N\[N+](=O)[O-])NCc1cnc(Cl)s1` was “inactive”.

Regarding `COP(=S)(OC)SCn1nnc2ccccc2c1=O`, the AC50 is 20 µM (active). Consider `CC(C)Nc1nc(Cl)nc(NC(C)C)n1`, for which the outcome was inactive. With `CC(C)N1C(=O)N(c2ccccc2)CSC1=NC(C)(C)C`, the AC50 is 30.5 µM (active). As for `CCC(C)n1c(=O)[nH]c(C)c(Br)c1=O` (stereo not given), the outcome was inactive.

In the case of `N#CN=C1SCCN1Cc1ccc(Cl)nc1`, the result was inactive. Consider `O=c1n(Cl)c(=O)n(Cl)c(=O)n1Cl`, for which the outcome was inactive. Same read-out and setting: with `O=C(O)c1c(Cl)ccc2cc(Cl)cnc12` the entry was “inactive”; with `CS(=O)(=O)c1ccc(C(=O)C2C(=O)CCCC2=O)c([N+](=O)[O-])c1`, “inactive”.

For `CC(C)Oc1cccc(NC(=O)c2ccccc2C(F)(F)F)c1`, the result was inactive. Take `N#Cc1c[nH]cc1-c1cccc2c1OC(F)(F)O2`: the AC50 is 17.9 µM (active). `O=P(O)(O)CCCl`: the outcome was inactive.

As to `COP(=S)(OC)Oc1ccc([N+](=O)[O-])c(C)c1`, the AC50 is 20 µM (active). Take `CCOc1nc(C(Cl)(Cl)Cl)ns1`: the outcome was inactive. Same read-out and setting: with `COCC(C)N(C(=O)CCl)c1c(C)csc1C` (stereo not given) the entry was “inactive”; with `CN=C=S`, “inactive”.

As to `CCCN(CC)CC1COC2(CCC(C(C)(C)C)CC2)O1` (stereo not given), the outcome was inactive. As for `CC(C)NC(=O)N1CC(=O)N(c2cc(Cl)cc(Cl)c2)C1=O`, the outcome was inactive.

For `CCOP(=O)(OCC)Oc1nc(Cl)c(Cl)cc1Cl`, the outcome was inactive. On the same count and under the same terms, the value for `CS(=O)(=O)c1cc(C(F)(F)F)ccc1C(=O)c1cnoc1C1CC1` was “inactive”.
